Reference: PubChem BioAssay (NCATS)
Records with an inconclusive call do not appear. Unmarked numbers belong to inactive results. Activity calls are given as the source filed them. Calls come from the whole dose curve; as a rule, active = well fitted cell-killing curve with a large enough effect; inconclusive = small, poorly fitted or top-dose-only effect, or effect the other way; inactive = no such curve, though single readings can be large or run the other way.

assay: qHTS assay to identify small molecule inhibitors of chordoma cells - UCH-1 (AID 1259355); settings: UCH-1 chordoma viability, CellTiter-Glo, 48 h, combination, with auranofin plus four topoisomerase inhibitors; series mostly up to 46.1 µM; activity, negative = inhibition: at the top concentration; note: nearly all actives have a fitted effect of over 55% in size
How it was run: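 Seed 800 cells per well; incubate overnight at 37 C, 5% CO2. Add test compounds (15 concentrations), then the auranofin–topoisomerase-agent combination. Incubate 48hr, add CellTiter-Glo, wait 30min, read luminescence.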
% is set by controls: 0 for no effect and ±100 for the full control effect; potency is the fitted concentration of half-maximal effect.

Structure (SMILES) | activity, negative = inhibition | Potency
CC(O)[C@@H]1NC(=O)[C@H](Cc2ccccc2)NC(=O)[C@H](C(C)O)NC(=O)[C@H](CCCCN)NC(=O)[C@H](Cc2c[nH]c3ccccc23)NC(=O)[C@H](Cc2ccccc2)NC(=O)[C@H](Cc2ccccc2)NC(=O)[C@H](CC(N)=O)NC(=O)[C@H](CCCCN)NC(=O)[C@@H](NC(=O)CNC(=O)[C@H](C)N)CSSC[C@@H](C(=O)O)NC(=O)[C@H](CO)NC1=O (some centres not stated) | -17.9% | –
O=C(O)Cc1cc(I)c(Oc2ccc(O)c(I)c2)c(I)c1 | 3.45% [at 20.6 µM] | –
C[C@H](CCC(=O)O)[C@H]1CC[C@H]2[C@@H]3CC[C@@H]4C[C@H](O)CC[C@]4(C)[C@H]3C[C@H](O)[C@]12C | 7.66% | –
COc1ccc(C(=O)c2ccc(C)cc2)c(O)c1 | -8.64% | –
CC(=O)O[C@@H]1CC2CCC1(C)C2(C)C (some centres not stated) | 1.08% | –
COc1ccc(C[C@H](C)NC[C@@H](O)c2ccc(O)c(NC=O)c2)cc1 | -34.8% | –
O=C(O)CC/C=C\CC[C@@H]1[C@@H](N2CCCCC2)[C@@H](O)C[C@@H]1OCc1ccc(-c2ccccc2)cc1 | -6.58% | –
CC(=O)Oc1cccc(C(=O)O)c1OC(C)=O | -12.9% | –
CN[C@@H]1[C@@H](O)[C@@H](O[C@@H]2[C@@H](O)[C@H](OC3OC(CN)=CCC3N)[C@@H](N)C[C@H]2N)OC[C@]1(C)O (some centres not stated) | -17.5% [at 20.6 µM] | –
NC(=O)OC[C@@H]1[C@H](NC(=O)/C(=N\OCC(=O)O)c2csc(N)n2)C(=O)N1S(=O)(=O)O | -13.1% | –
CN(Cc1ccccc1)Cc1ccccc1 | -7.09% | –
CCOC(=O)c1c[nH]c2cc(OCC(C)C)c(OCC(C)C)cc2c1=O | -5.72% | –
C=Cc1c(C)c2cc3nc(cc4[nH]c(cc5nc(cc1[nH]2)C(C)=C5CCC(=O)OC)c(CCC(=O)O)c4C)[C@@]1(C)C3=CC=C(C(=O)OC)[C@H]1C(=O)OC | -3.52% | –
COc1cc(S(C)=O)ccc1-c1nc2ncccc2[nH]1 (configuration not stated) | -8.64% | –
CN[C@@H]1[C@@H](O)[C@@H](O[C@@H]2[C@@H](O)[C@H](O[C@H]3O[C@H](CN)[C@@H](O)[C@H](O)[C@H]3O)[C@@H](N)C[C@H]2NC(=O)C(O)CN)OC[C@]1(C)O (some centres not stated) | -28.1% | –
OC[C@H]1O[C@@H]2O[C@H]3[C@H](O)[C@@H](O)[C@@H](O[C@H]4[C@H](O)[C@@H](O)[C@@H](O[C@H]5[C@H](O)[C@@H](O)[C@@H](O[C@H]6[C@H](O)[C@@H](O)[C@@H](O[C@H]7[C@H](O)[C@@H](O)[C@@H](O[C@H]1[C@H](O)[C@H]2O)O[C@@H]7CO)O[C@@H]6CO)O[C@@H]5CO)O[C@@H]4CO)O[C@@H]3CO | -11.1% | –
CCN(CC)CCOc1ccccc1OC | -16% | –
CCCCCCCCCCCCOCCCN | -1.69% | –
CC1=CC(=C(c2ccc(N)cc2)c2ccc(N)cc2)C=CC1=N | – | 15.8 µM (active)

Structure (SMILES) | activity, negative = inhibition | Potency
NC(=O)[C@@H]1C[C@]2(NC(=O)NC2=O)c2cc(F)ccc2O1 | -5.57% | –
C[C@H](N)C(=O)N[C@@H](C)P(=O)(O)O | -3.15% | –
Cc1cc(-c2ccc(N=Nc3c(S(=O)(=O)O)cc4cc(S(=O)(=O)O)cc(N)c4c3O)c(C)c2)ccc1N=Nc1c(S(=O)(=O)O)cc2cc(S(=O)(=O)O)cc(N)c2c1O | – | 11.2 µM (active)
O=C(O)/C=C/C(=O)Nc1ccc(S(=O)(=O)Nc2nccs2)cc1 | -3.03% | –
CC(O)[C@H]1CC[C@H]2[C@@H]3CC[C@@H]4C[C@@H](O)CC[C@]4(C)[C@H]3CC[C@]12C (some centres not stated) | 1.94% | –
CO[C@H]1C[C@H](O[C@@H]2/C(C)=C/C[C@@H]3C[C@@H](C[C@]4(CC[C@H](C)[C@@H](C5CCCCC5)O4)O3)OC(=O)[C@@H]3C=C(C)/C(=N/O)[C@H]4OC/C(=C\C=C\[C@@H]2C)[C@]43O)O[C@@H](C)[C@@H]1O | -22.6% | –
CO[C@@H]1[C@H](OC(=O)/C=C/C=C/C=C/C=C/C(=O)O)CC[C@]2(CO2)[C@H]1[C@@]1(C)O[C@@H]1CC=C(C)C | 4.71% | –
O=C1CCC(=O)N1CO | -8.45% | –
CN(C)C(=O)CCSC(SCCC(=O)O)c1cccc(/C=C/c2ccc3ccc(Cl)cc3n2)c1 (configuration not stated) | -22.5% | –
Cc1c(N)nc([C@H](CC(N)=O)NC[C@H](N)C(N)=O)nc1C(=O)N[C@H](C(=O)N[C@H](C)[C@@H](O)[C@H](C)C(=O)N[C@H](C(=O)NCCc1nc(-c2nc(C(=O)NCCCCN=C(N)N)cs2)cs1)[C@@H](C)O)[C@@H](O[C@@H]1O[C@@H](CO)[C@@H](O)[C@H](O)[C@@H]1O[C@H]1O[C@H](CO)[C@@H](O)[C@H](OC(N)=O)[C@@H]1O)c1cnc[nH]1 | -32.7% | –
Cc1cccc(C)c1Nc1ncccc1C(=O)O | -11.5% | –
N=C(N)c1ccc(/C=C/c2ccc(C(=N)N)cc2O)cc1 | -26.7% | –
O=P(O)(O)O | -12.5% | –
O=C(O)CCCC/C=C(\c1ccccc1)c1cccnc1 | 1.13% | –
N[C@H](CC(=O)O)C(=O)O | 34.3% | –
CNC(C)CCC=C(C)C (configuration not stated) | 0.377% | –
CCCCC[C@H](O)/C=C/[C@H]1[C@H](O)CC(=O)[C@@H]1CCCCCCC(=O)O | -15.2% [at 20.6 µM] | –
CO/N=C(\C(=O)N[C@@H]1C(=O)N2C(C(=O)O)=CCS[C@H]12)c1csc(N)n1 | -1.69% | –
